Source: PubChem BioAssay
Rows were chosen to be rich in hits. Some 10% of all compounds tested hit in one or more screens of this group.
Pf growth 96h: Primary qHTS for delayed death inhibitors of the malarial parasite plastid, 96 hour incubation; AID 504834, 2011; Potency, µM (top dose mostly 28.7 µM), for inactives: top-dose activity change, negative = inhibition, actives largely listed as inhibitors; P. falciparum luciferase reporter growth, 96 h; 6.9% of 320,000 active; active = well fitted inhibition curve with a large enough effect; inconclusive = small, poorly fitted or top-dose-only effect, or another doubt; inactive = no such curve, though single readings can be large or run the other way; note: % is set by controls: 0 for no effect and ±100 for the full control effect
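P. falciparum expressing integrated firefly luciferase grown in erythrocytes (2% hematocrit, 0.05% parasitemia final) with compounds for 96 hours at 37 C, 5% CO2. Growth inhibition read as loss of luminescence after adding luciferase detection reagent.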
NS1 function inh: qHTS Assay for Inhibitors of Influenza NS1 Protein Function; AID 2326, 2010; Potency, µM (doses to about 46.1 µM), inactives show at the highest dose activity, positive = more growth; 0.4% of 270,000 active; note: actives are rising curves; nearly all actives have a fitted effect of over 50% in size
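Recovery from NS1-induced slow growth read by OD600 in budding yeast switched to galactose assay medium (pH 6.0, -URA) at 1:100 dilution. Compound 23 nl per well; the matching strain lacking NS1 serves as control.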
Pf growth 48h: Primary qHTS for delayed death inhibitors of the malarial parasite plastid, 48 hour incubation | P. falciparum luciferase growth in erythrocytes, 48 h | Potency, µM (highest dose often 28.7 µM), for the others: top-dose activity change, negative = inhibition, hits mostly inhibitors | 5.9% of 310,000 active; active = well fitted inhibition curve with a large enough effect; inconclusive = small, poorly fitted or top-dose-only effect, or another doubt; inactive = no such curve, though single readings can be large or run the other way; note: % is set by controls: 0 for no effect and ±100 for the full control effect
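Luciferase-expressing P. falciparum in infected erythrocytes (2% hematocrit, 0.1% parasitemia final) in RPMI 1640/0.5% Albumax were exposed to compound for 48 hours at 37 C, 5% CO2; growth read as luminescence.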
SARS PLP yeast: qHTS of Yeast-based Assay for SARS-CoV PLP; AID 485353, 2010; Potency, µM (series often up to 32.9 µM), for inactives: at the highest dose activity, positive = growth rescue, most hits filed as activators; 0.19% of 330,000 active; S. cerevisiae expressing SARS-CoV PLpro, growth rescue; note: 0% is about no effect; nearly all actives have a fitted effect of over 55% in size
Starred values were filed as active, the others as inactive; ? = inconclusive; nt = no result given; [ ] = dose if it differs, or a comment. Unless noted, calls come from the whole dose curve. Potency is the fitted concentration of half-maximal effect.

SMILES	Pf growth 96h	NS1 function inh	Pf growth 48h	SARS PLP yeast
CCCOc1ccc(C(=O)C(CN2CCCC2)c2ccccc2)cc1 (stereo not drawn)	?	-54.3%	10.4µM*	-36.0%
CCc1cc(C(=O)N/N=C/c2ccc(O)cc2O)c2ccccc2n1	-7.7%	4.1%	?	nt
O=C1CCc2cc(S(=O)(=O)NCCC(=O)N3CCN(c4cccc(Cl)c4)CC3)ccc2N1	10.4µM*	-5.6%	?	-4.3%
CCN(CC)CCCNC(=O)c1cc2c(-c3cccc(OC)c3)nn(C)c2s1	80.1%	-4.4%	8.28µM*	0.7%
C=C(C(=O)c1ccccc1)C(C)C(=C)C(=O)c1ccccc1	10.4µM*	-14.4%	?	-30.8%
COc1ccc(Cl)cc1S(=O)(=O)N1CCN(C(=O)c2cc(OC)c(OC)c(OC)c2)CC1	11.7µM*	-10.2%	?	13.4%
COc1cc(NC(=O)c2cc([N+](=O)[O-])ccc2NC(=O)CN2CCN(c3ccccn3)CC2)cc(OC)c1	?	4.3%	14.5%	0.8%
CCCCNS(=O)(=O)c1ccc2nc(-c3cccnc3)cc(C(=O)NCC(OC)OC)c2c1	4.4%	3.0%	3.4%	-0.3%
CCOc1ccccc1NC(=O)C1Cc2ccccc2CN1S(C)(=O)=O (stereo not drawn)	11.7µM*	-8.7%	?	0.5%
Cc1nn(Cc2ccccc2)c(Cl)c1C(=O)OC(C)C(=O)Nc1ccc(F)cc1Cl (stereo not drawn)	13.1µM*	-3.2%	?	14.1%
CC1CCCCC12NC(=O)N(CC(=O)N1CCN(Cc3ccc(C#N)cc3)CC1)C2=O (stereo not drawn)	-29.0%	nt	-1.9%	4.5%
Cc1cc(C)nc(N2N=C(C(F)(F)F)CC2=O)n1	41.3%	1.4%	-1.3%	1.5%
COc1ccc(F)c(CN(C)CC2CCCN(CCc3ccc(F)cc3)C2)c1 (stereo not drawn)	?	9.2%	?	1.3%
COc1cc(/C=C/C(O)=C/C(=O)/C=C/c2ccc(O)cc2)ccc1O	?	nt	11.7µM*	1.2%
C1=C(c2c[nH]c3ccccc23)CCNC1	5.9%	-17.6%	9.28µM*	-0.6%
Cc1ccccc1NCc1nc2ccccc2n1C	0.0%	-17.3%	154.9%	-5.8%
COC(=O)c1scc(C)c1N1C(=O)c2ccccc2C1=O	35.4%	0.0%	8.4%	-1.3%
CCOC(=O)c1oc2cccc(OCC(O)CNC(C)C)c2c1C (stereo not drawn)	1.31µM*	3.0%	9.28µM*	-5.6%
CC(C(=O)N1CCCC1)N1CCN(S(=O)(=O)c2ccc(C(C)(C)C)cc2)CC1 (stereo not drawn)	0.465µM*	nt	0.828µM*	-1.0%
CC(=O)O[C@H]1C(=O)[C@@]2(C)[C@H]([C@H](OC(=O)c3ccccc3)[C@]3(O)C[C@H](OC(=O)[C@H](O)C(NC(=O)c4ccccc4)c4ccccc4)C(C)=C1C3(C)C)[C@]1(OC(C)=O)CO[C@@H]1C[C@@H]2O (stereo partly drawn)	0.0738µM*	-37.8%	0.104µM*	0.3%
CC1CCCC(C)N1C(=O)Cn1nnc(-c2ccc([N+](=O)[O-])cc2)n1 (stereo not drawn)	-25.2%	18.5%	5.8%	2.4%
C[C@@H]1C[C@H]2[C@H]3C[C@@H](F)C4=CC(=O)C=C[C@]4(C)[C@@]3(Cl)[C@@H](O)C[C@@]2(C)[C@@H]1C(=O)COC(=O)C(C)(C)C	4.78µM*	nt	4.78µM*	nt
C[C@@H](C(=O)O)c1cccc(C(=O)c2ccccc2)c1	-23.4%	nt	13.3%	nt
CN(C)c1ccc(C(=S)N2CCN(S(=O)(=O)c3ccccc3)CC2)cc1	-9.7%	5.4%	-17.3%	8.3%
C=C(C)c1cccc(C(C)(C)NC(=O)Nc2ccc(C(N)=O)cc2)c1	35.4%	-1.8%	-12.2%	0.3%
SMILES	Pf growth 96h	NS1 function inh	Pf growth 48h	SARS PLP yeast
O=C(CN(CC1CCCO1)C(=O)CNS(=O)(=O)c1ccccc1)NCCc1ccccc1 (stereo not drawn)	-17.2%	6.8%	9.0%	1.2%
O=C(NC(Cc1c[nH]c2ccccc12)C(=O)O)/C(=C\c1ccccc1)NC(=O)c1ccccc1 (stereo not drawn)	10.4µM*	2.4%	9.9%	0.9%
C/C(=N\NC(N)=S)C1=CCC2C3CC[C@H]4CC(O)CC[C@]4(C)C3CC[C@]12C (stereo partly drawn)	11.7µM*	-2.3%	nt	-2.4%
CN(C)c1ccc(C2CC(c3ccccc3)=Nc3nc(-c4ccccc4)cn32)cc1 (stereo not drawn)	5.22µM*	22.2%	8.28µM*	-6.4%
CC(OC(=O)Cc1c[nH]c2ccccc12)C(=O)NC1CCCCC1C (stereo not drawn)	9.1%	nt	?	1.5%
Cc1onc(-c2ccccc2Cl)c1C(=O)N(Cc1ccccc1)C(C)C	21.1%	-9.9%	-24.1%	-1.5%
COc1ccccc1C(=O)COC(=O)/C(=C/c1ccccc1)NC(C)=O	39.9%	nt	17.9%	2.5%
CC(C)C(=O)Nc1cccc(-c2cn3ccccc3n2)c1	19.9%	2.7%	33.9%	3.7%
